Bioassay records deposited in PubChem by NMMLSC.
Hits are enriched below; roughly 2.5% of the tested compounds scored in any of these assays.
MEKK2 WT-MEK5: raises or lowers MEK5 binding to wildtype human MEKK2 PB1 domain; Q9Y2U5; bead flow cytometry, Alexa488-MEK5 binding to MEKK2 WT; actives lie on both sides; binding response (% of control), % at 10 µM; actives 1.1% (n = 290,000); AID 1531; in the data active means binding response below about 67% or above about 130%
MEKK3 PB1 HTS: MEKK3-MEK5 PB1 interaction, increase or decrease; bead-based flow cytometry, Alexa488-MEK5 binding to MEKK3; actives lie on both sides; 0 = blocked by unlabeled MEK5, 100 = vehicle; actives 1.4% (n = 290,000); Q99759; binding response (% of control), % at 10 µM;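 active means binding response more than 3 SD above or below the average of its plate-row segment, actives on both sides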;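 further: Alexa488 bead fluorescence after subtracting the streptavidin-only scavenger bead signal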
GRK2 aptamer HTS: blocks RNA aptamer binding to human GRK2. bead flow cytometry, FAM-aptamer displacement from GRK2. inhibition of aptamer binding, % at 10 µM. actives 0.59% (n = 330,000). AID 488847;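 active means inhibition of aptamer binding above 40%, roughly 3 SD of noise, on plates passing a quality check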;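 further: median bead fluorescence of bound FAM aptamer so fluorescent compounds give negative values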
Target sequence (P25098 whole entry, looked up): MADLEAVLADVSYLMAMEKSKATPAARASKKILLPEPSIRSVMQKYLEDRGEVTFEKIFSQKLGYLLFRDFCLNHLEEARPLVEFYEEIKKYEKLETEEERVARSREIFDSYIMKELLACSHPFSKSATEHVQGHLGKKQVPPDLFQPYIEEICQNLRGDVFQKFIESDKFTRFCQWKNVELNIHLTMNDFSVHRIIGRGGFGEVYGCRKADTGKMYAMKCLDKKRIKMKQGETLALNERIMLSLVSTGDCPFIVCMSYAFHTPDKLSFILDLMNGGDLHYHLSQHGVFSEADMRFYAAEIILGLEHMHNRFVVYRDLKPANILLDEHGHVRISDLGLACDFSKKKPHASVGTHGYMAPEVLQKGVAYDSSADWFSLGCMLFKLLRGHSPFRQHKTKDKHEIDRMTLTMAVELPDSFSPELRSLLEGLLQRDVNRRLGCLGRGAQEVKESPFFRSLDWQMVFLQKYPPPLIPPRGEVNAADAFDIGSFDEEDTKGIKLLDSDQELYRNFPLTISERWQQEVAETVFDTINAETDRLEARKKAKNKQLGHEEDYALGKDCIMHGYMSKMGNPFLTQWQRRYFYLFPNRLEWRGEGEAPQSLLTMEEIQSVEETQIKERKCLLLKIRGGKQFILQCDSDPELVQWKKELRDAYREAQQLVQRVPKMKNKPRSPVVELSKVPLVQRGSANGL
MEKK2mut PB1 HTS: signal of MEK5 binding to mutant human MEKK2 PB1 domain. AID 1530. bead flow cytometry, Alexa488-MEK5 binding to MEKK2 mutant. actives 0.35% (n = 290,000). percent response, % at 10 µM; in the data active means percent response above about 24%, passing the limit was not always enough
MEKK2wt confirm: raises or lowers MEK5 binding to wildtype human MEKK2, retest | AID 1892 | binding response (% of control), % at 10 µM | actives 2.4% (n = 5,900) | shares compounds with MEKK3 PB1 HTS | bead flow cytometry, Alexa488-MEK5 binding to MEKK2 WT; actives lie on both sides; in the data active means binding response below about 16% or above about 210%; inactive means in between
MEKK2mut confirm: signal of MEK5 binding to mutant human MEKK2, retest; bead flow cytometry, Alexa488-MEK5 binding to MEKK2 mutant; actives 2% (n = 5,900); percent response, % at 10 µM; AID 1893; shares compounds with MEKK3 PB1 HTS; in the data active means percent response mostly above about 71%, no sharp cut-off; inactive means mostly below about 38%;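 further: higher means compound restores mutant binding toward wildtype level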
MEKK3 confirm: MEKK3-MEK5 PB1 inhibition, single concentration confirmation; shares compounds with MEKK3 PB1 HTS; bead flow cytometry, Alexa488-MEK5 binding to MEKK3; hits give low values; binding response (% of control), % at 10 µM; actives 1.8% (n = 5,900);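 active means binding response below 72% of control, or above a set upper limit, though filed actives all read lower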;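 further: 100% = DMSO only wells and 0% = binding blocked by excess unlabeled MEK5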
An asterisk follows results filed as active; nt = no result given; [ ] = dose if it differs, or a comment.

SMILES | MEKK2 WT-MEK5 | MEKK3 PB1 HTS | GRK2 aptamer HTS | MEKK2mut PB1 HTS | MEKK2wt confirm | MEKK2mut confirm | MEKK3 confirm
O=C(NNC(=S)Nc1ccc(Br)cc1)c1ccc(N2CCOCC2)c([N+](=O)[O-])c1 | 112 | 137* | 0 | 0 | 104 | 0 | 102
Cc1cccc(-c2nsc(SCC(=O)Nc3cc(C)on3)n2)c1 | 94 | 94 | 0 | -3 | nt | nt | nt
Cc1cccc(C(=O)Nc2ccccc2C(=O)NCc2ccco2)c1 | 107 | 102 | 0 | 7 | nt | nt | nt
COc1ccc(NC(=O)c2cc(-c3ccccc3)oc2C)cc1 | 107 | 105 | 0 | 0 | nt | nt | nt
O=S(=O)(c1ccc(-c2nnc(SCc3ccccc3)o2)cc1)N1CCCC1 | 91 | 92 | 0 | -1 | nt | nt | nt
O=C(Cn1nnc(-c2ccc(Cl)cc2)n1)NC1CCS(=O)(=O)C1 (stereo not drawn) | nt | nt | 0 | nt | nt | nt | nt
c1ccc(OCCOc2cccc3cccnc23)cc1 | 109 | 152* | 0 | 1 | 94 | 0 | 94
CCOc1cc2c(cc1OCC)C(c1ccccc1)N(c1ccccc1)C(=O)C2 (stereo not drawn) | 99 | 96 | 0 | -2 | nt | nt | nt
O=C(CNC(=O)c1ccc(Br)o1)Nc1cccc(S(=O)(=O)N2CCCC2)c1 | nt | nt | 4 | nt | nt | nt | nt
Cc1cccc(NC(=O)COC(=O)C2COc3ccccc3O2)c1C (stereo not drawn) | nt | nt | 2 | nt | nt | nt | nt
Cc1nc(SCC(O)CO)c([N+](=O)[O-])[nH]1 (stereo not drawn) | 138* | 112 | 1 | 16 | 99 | -2 | 97
Cc1ccccc1-n1c(O)c(/C=N/N2CCCCC2c2cccnc2)c(=O)[nH]c1=O (stereo not drawn) | 105 | 173* | 2 | 0 | 104 | 3 | 101
Nc1c(N(Cc2ccco2)C(=O)COc2ccccc2Cl)c(=O)[nH]c(=O)n1Cc1ccccc1 | nt | nt | 7 | nt | nt | nt | nt
CC1CCc2sc(C(=O)N=Nc3c(O)[nH]c4ccccc34)cc2C1 (stereo not drawn) | 106 | 130* | 2 | 0 | 101 | 6 | 103
O=C(COc1ccccc1Cl)N1CCN(C(=O)c2ccco2)CC1 | 107 | 101 | 0 | 5 | nt | nt | nt
O=S(=O)(c1ccc(C(F)(F)F)cc1)N1CCCN(c2ccc(C(F)(F)F)cn2)CC1 | 46*[inhibitor] | 47*[inhibitor] | 3 | -26 | 104 | 4 | 107
CCN1/C(=C/c2ccc3cc(C)ccc3[n+]2CC)Sc2cc(C)ccc21 | 11*[inhibitor] | 51*[inhibitor] | nt | -4 | 31 | -37 | 74
CCn1c(C)nc2cc(C(=O)NNC(=S)Nc3ccc(Cl)cc3)ccc21 | 19*[inhibitor] | 25*[inhibitor] | 0 | -13 | 97 | 5 | 101
Cc1cc(/C=C2\C(=O)NN(c3ccccc3)C2=O)c(C)n1-c1ccccc1O | 32*[inhibitor] | 36*[inhibitor] | 1 | -13 | 97 | -3 | 101
CCOc1cc(C(=S)N2CCOCC2)ccc1OC | 95 | 99 | 0 | 0 | nt | nt | nt
CC(C)C(=O)c1ccc(O)c(O)c1 | 68 | 70*[inhibitor] | 0 | -33 | 106 | 12 | 104
O=C(CSCC(=O)Nc1ccc2ccccc2c1)NCc1ccccc1 | 105 | 104 | 0 | 1 | nt | nt | nt
COc1ccc([N+](=O)[O-])c(OC)c1C(=O)NC(=O)Nc1nc(C)nc(C)n1 | 100 | 103 | 0 | 2 | nt | nt | nt
O=C(OCc1ccccc1)/C(=C/c1ccc(Cl)cc1)NC(=O)c1ccccc1Cl | 111 | 109 | 1 | 24* | 102 | -5 | 103
NS(=O)(=O)c1cccc(NC(=O)COC(=O)CN2C(=O)C3CC=CCC3C2=O)c1 (stereo not drawn) | 95 | 103 | 3 | -6 | nt | nt | nt
COc1ccccc1N1CCN(C(=O)c2ccc3c(=O)n(Cc4ccc5c(c4)OCO5)c(=O)[nH]c3c2)CC1 | 91 | 98 | 0 | 0 | nt | nt | nt
CS(=O)(=O)N1N=C(c2ccccc2)CC1c1ccc2c(c1)OCO2 (stereo not drawn) | nt | 20*[inhibitor] | 0 | nt | 67 | -22 | 68*
CC(C)(C)C(=O)N1N=C(c2cccc(NS(C)(=O)=O)c2)CC1c1cccs1 (stereo not drawn) | 89 | 102 | 3 | -12 | nt | nt | nt
